{"source": "PubChem BioAssay AID623911", "about": "(Vanderbilt High Throughput Screening Facility, 2012)", "note": "Among all 2,100 compounds or so, about 770 (37%) were called active. This is one part of the list. Values without a mark were called inactive.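 Rule for the calls: active = by-eye trace score of 1 for enhancers or -1 for inhibitors, so actives lie on both sides (some results past the limit were not filed as active); inactive = score 0, or 3 fluorescent, or 4 baseline rise.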"}
{"target": "G protein-activated inward rectifier potassium channel 2 (Homo sapiens) + G protein-activated inward rectifier potassium channel 1 (Homo sapiens) (UniProt P48051+P48549)", "sequence (P48051 whole entry, looked up)": "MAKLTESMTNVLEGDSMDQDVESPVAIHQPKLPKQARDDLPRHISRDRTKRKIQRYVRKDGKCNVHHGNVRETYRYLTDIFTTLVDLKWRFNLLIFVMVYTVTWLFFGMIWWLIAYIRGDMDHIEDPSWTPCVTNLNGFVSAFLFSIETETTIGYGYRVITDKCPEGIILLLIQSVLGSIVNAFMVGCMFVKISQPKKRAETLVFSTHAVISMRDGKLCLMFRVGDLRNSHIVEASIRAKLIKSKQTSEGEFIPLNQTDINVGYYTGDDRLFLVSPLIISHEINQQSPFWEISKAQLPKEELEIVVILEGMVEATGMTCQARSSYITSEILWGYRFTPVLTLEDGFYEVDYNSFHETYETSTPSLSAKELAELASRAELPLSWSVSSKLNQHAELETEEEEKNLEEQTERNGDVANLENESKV", "sequence (P48549 whole entry, looked up)": "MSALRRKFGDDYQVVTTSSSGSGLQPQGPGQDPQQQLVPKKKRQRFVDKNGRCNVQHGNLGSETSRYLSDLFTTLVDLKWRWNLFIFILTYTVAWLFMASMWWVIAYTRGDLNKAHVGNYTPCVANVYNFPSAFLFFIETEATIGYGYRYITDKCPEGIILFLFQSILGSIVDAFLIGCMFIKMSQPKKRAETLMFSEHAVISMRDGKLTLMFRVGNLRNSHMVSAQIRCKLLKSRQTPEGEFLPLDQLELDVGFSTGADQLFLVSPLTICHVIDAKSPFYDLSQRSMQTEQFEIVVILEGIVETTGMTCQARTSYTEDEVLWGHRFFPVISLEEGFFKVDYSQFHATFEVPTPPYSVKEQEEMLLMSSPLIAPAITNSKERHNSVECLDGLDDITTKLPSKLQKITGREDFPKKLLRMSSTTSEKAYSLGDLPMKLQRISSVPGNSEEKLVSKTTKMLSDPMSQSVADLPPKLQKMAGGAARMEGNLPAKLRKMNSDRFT", "assay": "GIRK1/2 thallium flux modulators, retest, confirmation, cell-based, HEK293 rmGlu8/hGIRK1/2, FluoZin-2 (AID 623911)", "conditions": "HEK293 rmGlu8/hGIRK1/2, thallium flux FluoZin-2; actives lie on both sides; glutamate co-added at its EC20 level"}
{"smiles": "O=C(c1ccc(CS(=O)(=O)c2ccc(Br)cc2)o1)N1CCN(c2ncccn2)CC1", "manual score": 0}
{"smiles": "COC(=O)c1c(NC(=S)Nc2ccc(F)cc2[N+](=O)[O-])sc2c1CCCCC2", "manual score": 0}
{"smiles": "CC1CSc2ccccc2NC1=S", "note": "(stereo not given)", "manual score": 0}
{"smiles": "COC(=O)c1ccc(NC(=O)CSc2nnc(COc3ccccc3)n2C)cc1", "manual score": 3}
{"smiles": "CC(C)Oc1cccc(C(=O)NC(=S)Nc2ccccc2)c1", "manual score": 0}
{"smiles": "COc1ccc(NC(=O)Nc2cc(C)ccc2OC)cc1", "manual score": "1 (active)"}
{"smiles": "Cc1ccccc1NC(=S)NC(=O)c1cncc(Br)c1", "manual score": "1 (active)"}
{"smiles": "COc1cccc(N2CCN(c3c4c(nc5ncnn35)CCC4)CC2)c1", "manual score": 0}
{"smiles": "Cc1c(C(=O)O)[nH]c2c1C(=O)CC(c1ccc(Cl)cc1)C2", "note": "(stereo not given)", "manual score": 0}
{"smiles": "Cc1onc(-c2ccccc2)c1C(=O)NC(=S)Nc1sc2c(c1C#N)CCCC2", "manual score": "1 (active)"}
{"smiles": "CCOC(=O)c1ccc(NC(=S)NC2CCCC2)cc1", "manual score": "1 (active)"}
{"smiles": "CN(C)c1nc(OCCNC(=O)COc2ccc(Cl)cc2Cl)nc(N2CCOCC2)n1", "manual score": "-1 (active)"}
{"smiles": "Cc1cc(N2CCC(C)CC2)n2ncc(-c3ccccc3)c2n1", "manual score": 0}
{"smiles": "O=C(Nc1ccccc1)Nc1nccs1", "manual score": "1 (active)"}
{"smiles": "S=C1Nc2ccccc2Sc2ccc(Cl)cc21", "manual score": 0}
{"smiles": "O/N=C/c1cc(Cl)ccc1OCc1cccc2ccccc12", "manual score": 0}
{"smiles": "S=c1[nH]nc(CSCc2ccc(Cl)cc2Cl)n1-c1ccccc1", "manual score": 0}
{"smiles": "COCCn1c(CN(Cc2ccccc2)Cc2ccccc2)nc2c1c(=O)n(C)c(=O)n2C", "manual score": "-1 (active)"}
{"smiles": "O=S(=O)(Nc1cc(Sc2cccc3cccnc23)c(O)c2ccccc12)c1ccc(F)cc1", "manual score": 0}
{"smiles": "CCC(Sc1ccc2nnc(-c3ccc(F)cc3)n2n1)C(=O)OC", "note": "(stereo not given)", "manual score": 0}
{"smiles": "COc1ccc(C(C)N2CC34C=CC(O3)C(C(=O)OCC(C)C)C4C2=O)cc1", "note": "(stereo not given)", "manual score": 0}
{"smiles": "CCOc1ccccc1OCCCCCc1c(C)n[nH]c1C", "manual score": 0}
{"smiles": "N#CC(c1cccc(Cl)c1)c1ccc2c(C(F)(F)F)cc(C(F)(F)F)nc2n1", "note": "(stereo not given)", "manual score": 0}
{"smiles": "O=C(NNS(=O)(=O)c1ccccc1F)c1cccc(S(=O)(=O)N2CCOCC2)c1", "manual score": 0}
{"smiles": "CC1CN(C(=O)C2CCCCC2)C(C)CN1C(=O)C1CCCCC1", "note": "(stereo not given)", "manual score": 0}
{"smiles": "CC/C(=N\\NC(=S)Nc1ccc(OC)cc1)c1ccc(OC(F)F)cc1", "manual score": 0}
{"smiles": "COc1ccccc1NC(=O)COc1ccc(C(F)(F)F)cc1[N+](=O)[O-]", "manual score": 0}
{"smiles": "N#Cc1c(N2CCN(C(=O)c3ccccc3)CC2)nc(-c2ccccc2)c2c1CCCC2", "manual score": 0}
{"smiles": "CCCCOC(=O)c1ccc(NC(=S)NC(=O)c2c(Cl)cnn2C)cc1", "manual score": 0}
{"smiles": "COc1ccc(C(=O)CC(=O)C(=O)NCCc2cccc(C)c2)cc1", "manual score": 0.5}
{"smiles": "COC(=O)c1c(NS(=O)(=O)Cc2ccccc2)sc2c1CCCC2", "manual score": "1 (active)"}
{"smiles": "CC(C)(C)C(=O)Nc1nc2c(s1)COc1ccccc1-2", "manual score": -0.5}
{"smiles": "O=C(NC(=S)Nc1cccc(Cl)c1N1CCCCC1)c1ccco1", "manual score": 0}
{"smiles": "CCCCN1C(=O)c2ccccc2C1C(=O)NC1CCCC1", "note": "(stereo not given)", "manual score": 0}
{"smiles": "O=C(Nc1ccccc1-c1nnn(CC(=O)N2CCc3ccccc3C2)n1)C1CCC1", "manual score": 0}
{"smiles": "Cc1csc(NC(=S)Nc2cccc(Cl)c2)n1", "manual score": "1 (active)"}
{"smiles": "COc1ccccc1-c1ccc(NC2CCCC2)nn1", "manual score": 0}
{"smiles": "CCCCCCc1cc2cc(-c3nnc(-c4cc(OC)c(OC)c(OC)c4)o3)c(=O)oc2cc1O", "manual score": 3}
{"smiles": "CSc1ccc(S(=O)(=O)NCc2ccccc2Cl)cc1", "manual score": 0}
{"smiles": "O=C(NC(Nc1nc2ccc([N+](=O)[O-])cc2s1)(C(F)(F)F)C(F)(F)F)c1ccccc1", "manual score": "1 (active)"}
{"smiles": "Fc1ccc2nc(-c3ccccc3)nc(SCc3nnc(-c4ccccc4)o3)c2c1", "manual score": "1 (active)"}
{"smiles": "Cc1[nH]n2c(=O)cc(C(C)(C)C)nc2c1-c1ccccc1", "manual score": "1 (active)"}
{"smiles": "Fc1ccc(NC(=S)NCc2ccccc2Cl)cc1", "manual score": "1 (active)"}
{"smiles": "O=C(Nc1ccc(N2CCCCC2)c(Cl)c1)c1ncn[nH]1", "manual score": 0}
{"smiles": "CCNC(=S)N/N=C1\\C(=O)c2cccc3cccc1c23", "manual score": "1 (active)"}
{"smiles": "COC(=O)CSC1=NS(=O)(=O)c2ccccc21", "manual score": "-1 (active)"}
{"smiles": "COc1ccc(/C=N/n2c(SC)nnc2-c2ccccc2)c(OC)c1OC", "manual score": "-1 (active)"}
{"smiles": "CN(Cc1ccccc1)C(=S)NC(=O)c1ccc(-c2ccccc2)cc1", "manual score": 0}
{"smiles": "CCOn1c(=O)c(-c2cccs2)[n+]([O-])c2ccccc21", "manual score": 3}
{"smiles": "CCN(CC)CC(O)COc1ccccc1C(=O)CCc1ccccc1", "note": "(stereo not given)", "manual score": "-1 (active)"}
{"smiles": "O=c1c2cc(N3CCOCC3)ccc2[nH]c(=S)n1Cc1ccc(Cl)cc1", "manual score": 0}
{"smiles": "COc1ccc(OC)c(-c2c3cc(O)c(=O)cc-3oc3cc(O)c(O)cc23)c1", "manual score": 0}
{"smiles": "S=c1[nH]nc(-c2cc3ccccc3o2)n1Cc1ccccc1", "manual score": 0.5}
{"smiles": "COc1ccc(-c2c3c([nH]c(=S)c2C#N)CCC3)cc1", "manual score": 0}
{"smiles": "CN(c1ccccc1C(=O)Nc1ccccc1C(=O)NCc1ccco1)S(C)(=O)=O", "manual score": 0}
{"smiles": "CN(C)S(=O)(=O)c1ccc(C(=O)Nc2nnc(-c3ccc4c(c3)CCCC4)o2)cc1", "manual score": 0}
{"smiles": "O=C(Nc1nnc(-c2ccccc2F)s1)C1CCCO1", "note": "(stereo not given)", "manual score": 0}
{"smiles": "O=C(Nc1ccc(F)cc1)c1cccnc1N1CCOCC1", "manual score": 0}
{"smiles": "S=C(Nc1ccc(Cl)cc1)c1nc2ccccc2[nH]1", "manual score": "1 (active)"}
{"smiles": "S=C(N/N=C/c1ccccc1)N1CCOCC1", "manual score": 0.5}
{"smiles": "O=C1CC(c2ccco2)Sc2nc3ccccc3n21", "note": "(stereo not given)", "manual score": 0}
{"smiles": "CCOc1ccc(N2C(=O)CC(SC(=NC)Nc3ccc(F)cc3)C2=O)cc1", "note": "(stereo not given)", "manual score": 0}
{"smiles": "CCOC(=O)C1=C(c2ccccc2)NC(SC)=C(C#N)C1c1ccco1", "note": "(stereo not given)", "manual score": 0}
{"smiles": "CCOC(=O)c1ccc(CNCc2ccc(Br)cc2)cc1", "manual score": 0}
{"smiles": "Cc1cccc(NC(=S)NNC(=O)c2sccc2C)c1", "manual score": "1 (active)"}
{"smiles": "O=C(NN=C(Cc1ccccc1)Cc1ccccc1)c1ccc(F)cc1", "manual score": "1 (active)"}
{"smiles": "CC(=O)c1c(N2CCCC2)[nH]c(-c2ccccc2)nc1=S", "manual score": "1 (active)"}
{"smiles": "O=C(Nc1nc(-c2cc3ccccc3oc2=O)cs1)c1ccc(Br)o1", "manual score": 0}
{"smiles": "CCOC(=O)c1c(C)n(C)c2ccc(O)c(CN3CCC(C)CC3)c12", "manual score": "-1 (active)"}
{"smiles": "Cc1ccc(C)c(OCC(O)CN2C(C)CCCC2C)c1", "note": "(stereo not given)", "manual score": "-1 (active)"}
{"smiles": "CC(C)N(C(=O)CSc1ncnc2sc(-c3ccccc3)cc12)C(C)C", "manual score": 0}
{"smiles": "O=C(COc1ccc(Cl)cc1Cl)NC(=S)N1CCCc2ccccc21", "manual score": 0}
{"smiles": "CCC1CCCCN1C(=O)CSc1nnc(-c2ccco2)o1", "note": "(stereo not given)", "manual score": 0}
{"smiles": "O=C(NC(=S)Nc1ccccc1)c1cc(-c2ccccc2)nc2ccccc12", "manual score": 0}
{"smiles": "CCCn1c(=N)c(C(=O)NCc2ccc3c(c2)OCO3)cc2c(=O)n3cccc(C)c3nc21", "manual score": "-1 (active)"}
{"smiles": "COc1ccc(C)cc1NC(=O)C(=O)NNC(=O)c1ccco1", "manual score": "1 (active)"}
{"smiles": "CCCc1cc(-c2n[nH]c(=S)n2C(C)c2ccccc2)cs1", "note": "(stereo not given)", "manual score": 0}
{"smiles": "O=C(Nc1ccc(OCC(=O)N2CCC(Cc3ccccc3)CC2)cc1)c1ccco1", "manual score": 0}
{"smiles": "COc1ccc(NC2=NC(=S)N(c3ccccc3C)C23CCCCC3)cc1", "manual score": "1 (active)"}
{"smiles": "CCOC(=O)c1c(NC(=O)C2C3C=CC(C3)C2C(=O)O)sc2c1CCC(CC)C2", "note": "(stereo not given)", "manual score": 0}
{"smiles": "O=C(Nc1cccc(-c2nnc(-c3ccccc3)o2)c1)C1CCCO1", "note": "(stereo not given)", "manual score": 0}
{"smiles": "CC1(C)CC(=O)C2=C(C1)NC(SCC(=O)Nc1ccccc1)=C(C#N)C2c1ccco1", "note": "(stereo not given)", "manual score": 0}
{"smiles": "Cc1oc(-c2cccc(Cl)c2)nc1CN1CCCC(C(=O)NCc2ccco2)C1", "note": "(stereo not given)", "manual score": "-1 (active)"}
{"smiles": "O=C(NC(=S)NNC(=O)c1cccs1)c1ccc(Br)o1", "manual score": "1 (active)"}
{"smiles": "CCOc1ccc2nc(NC(=O)C(CC)Sc3nc(C)cc(=O)[nH]3)sc2c1", "note": "(stereo not given)", "manual score": 0}
{"smiles": "CC1(c2ccccc2)CC(C)(C)N2C(=O)/C(=C3\\SC(=S)NC3=O)c3cccc1c32", "note": "(stereo not given)", "manual score": 0}
{"smiles": "COc1cc(NC(=O)CSCc2cnn(-c3ccccc3)c2-n2cccc2)cc(OC)c1", "manual score": 0}
{"smiles": "O=C(Nc1nc(-c2ccccc2)c(-c2ccccc2)o1)c1ccc(F)cc1", "manual score": "1 (active)"}
{"smiles": "CSC1=NSC2=NC(=O)/C(=C/c3coc4ccccc4c3=O)C(=N)N12", "manual score": 3}
{"smiles": "COc1ccc(OC)c(C2C(C(=O)c3cccs3)=C(O)C(=O)N2c2cc(C)on2)c1", "note": "(stereo not given)", "manual score": 0}
{"smiles": "COc1ccc(/C=C2\\C(=O)NC(=S)N2C(=O)c2ccc(F)cc2)cc1", "manual score": 0}
{"smiles": "CCOC(=S)NC(=O)c1sc2ccccc2c1Cl", "manual score": "1 (active)"}
{"smiles": "COC(=O)c1ccc(-n2c(C)cc(C(=O)CSc3ccc(NC(C)=O)cc3)c2C)cc1", "manual score": "1 (active)"}
{"smiles": "COc1ccc(Nc2nc(C)cc(C)c2C#N)cc1OC", "manual score": 0}
{"smiles": "O=C(NNC(=S)Nc1cccc(C(F)(F)F)c1)c1cccc(Cl)c1", "manual score": 0.5}
{"smiles": "O=C(NC(=S)N1CCCc2ccccc21)c1ccc(Cl)cc1", "manual score": "1 (active)"}
{"smiles": "CCc1ccc(C(=O)OCC(=O)Nc2cccc(S(=O)(=O)NC3=NCCCCC3)c2)cc1", "manual score": "1 (active)"}
{"smiles": "CCc1cccc(NC(=O)CSC2=NS(=O)(=O)c3ccccc32)c1", "manual score": "1 (active)"}
{"smiles": "CCOc1ccccc1-c1c2cc(O)c(=O)cc-2oc2cc(O)c(O)cc12", "manual score": 0}
{"smiles": "CCCOc1ccc(NCC(=O)Nc2ccc(C)cc2C)cc1", "manual score": 0}
{"smiles": "CCc1ccc(NC(=S)NNC(=O)c2ccccc2OC(F)F)cc1", "manual score": "1 (active)"}
{"smiles": "CCOc1ccc(NC(=O)Nc2cc(C)ccc2OC)cc1", "manual score": "1 (active)"}
{"smiles": "CCC(=O)N1c2ccc(C)cc2C2=NNC(=S)NC21O", "note": "(stereo not given)", "manual score": 0}
{"smiles": "CC(/C=N/n1c(-c2ccccc2)n[nH]c1=S)=C\\c1ccco1", "manual score": 0}
{"smiles": "Cc1ccc(Nc2cc(C)nn2-c2nc(C)cc(=O)[nH]2)cc1", "manual score": "1 (active)"}
{"smiles": "CCc1ccc2nc(NC(=O)c3cc(C)on3)sc2c1", "manual score": "1 (active)"}
{"smiles": "COc1ccc(C(=O)NC(=S)N2CCCCC2)cc1", "manual score": 2}
{"smiles": "COc1cc(OC)cc(C(=O)Nc2nc(-c3ccccc3)c(-c3ccccc3)o2)c1", "manual score": 0}
{"smiles": "OCCCN=c1cc(-c2ccccc2)oc2ccc(Cl)cc12", "manual score": "-1 (active)"}
{"smiles": "CC1CCN(c2ccc(/C=N/n3nnnc3N)cc2[N+](=O)[O-])CC1", "manual score": 0}
